Screening data from PubChem BioAssay.
PP5 primary: inhibitors of human protein phosphatase 5 (PP5) | purified PP5c, OMFP substrate fluorescence | inhibition, % at 6.7 µM | 0.18% of 320,000 active | AID 1987;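 active = inhibition above the campaign's mean inhibition across all tested compounds plus 3 SD, cut at about 9.5% in these data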;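 note: 0% = DMSO only and 100% = 100 µM cantharidin control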
Calb FLC: affects C. albicans growth with fluconazole | 0.57% of 300,000 active | growth inhibition, % (test concentration not listed) | AID 1979 | C. albicans CaCi-2 (fluconazole-resistant clinical isolate) + fluconazole, Alamar Blue growth, 48 h;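 active = growth inhibition above about 58% in most replicates, limit read from the data, passing the limit was not always enough; inconclusive = exactly half the replicates above a set limit; inactive = most replicates below a set limit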;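 note: all wells also contain fluconazole at 8 µg/ml as a sub-toxic cotreatment; 0% = median of DMSO wells and 100% = median of geldanamycin control wells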
CSC inhib: blocks cancer stem cells; cancer stem cell-like cells viability, luminescence; inhibition, % at 7.5 µM; 1.1% of 300,000 active; AID 2717; in the data active = inhibition above about 75%; inconclusive = no clear call, values can overlap the other calls; tested in HMLE shEcad cells
PP1 counter: blocks human PP1-alpha phosphatase, a PP5 counter-screen; 0.9% of 320,000 active; purified PP1alpha, OMFP fluorescence; P62136; inhibition, % at 6.7 µM; AID 2235;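 active = inhibition above the mean inhibition of all tested compounds plus 3 SD, computed separately for each screening campaign, cut at about 15% in these data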
ALR H2O2 inh: inhibitors of human sulfhydryl oxidase ALR | P55789 | purified ALR, DTT oxidation, H2O2 HRP-luminol luminescence | inhibition, % (test concentration not listed) | 3.8% of 290,000 active;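 active = mean replicate inhibition above about 79%, with every replicate also reaching it, limit read from the data; inconclusive = only one of the two criteria met; inactive = mean below limit and not every replicate reaching it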
Target sequence (P55789 whole entry, looked up): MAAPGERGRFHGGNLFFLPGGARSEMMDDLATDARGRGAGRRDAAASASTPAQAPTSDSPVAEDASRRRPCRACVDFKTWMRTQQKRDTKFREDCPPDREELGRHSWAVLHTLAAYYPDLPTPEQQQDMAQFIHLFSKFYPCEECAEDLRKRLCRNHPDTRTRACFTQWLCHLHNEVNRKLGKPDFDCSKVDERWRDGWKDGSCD
An asterisk follows results filed as active; ? = inconclusive; / = not tested or not shown. Hits are enriched below; roughly 5.4% of the tested compounds scored in any of these assays.

SMILES | PP5 primary | Calb FLC | CSC inhib | PP1 counter | ALR H2O2 inh
COc1ccc(C/C(C)=N/Nc2nc(C)cc(=O)[nH]2)cc1 | 2 | -4 | -11 | 3 | 2
Cc1ccc(NC(=O)CN(C)C(=O)COC(=O)c2ccc(NC(=O)CC#N)cc2)cc1 | / | / | -18 | / | 90*
COc1ccccc1N=C1SC(C(=O)Nc2cccc(Cl)c2Cl)C(N)=C1C(N)=O (centres undefined) | 2 | 9 | 79* | -1 | /
Cc1cccc(C)c1NC(=O)CCCSc1nc2ccccc2s1 | 1 | -1 | 5 | 3 | /
CCC(C)Nc1nc(Cl)nc(NCCOc2ccccc2)n1 (centres undefined) | 2 | 6 | -1 | 2 | 0
CCC1S/C(=N/N=C/c2ccco2)N(Cc2ccccc2)C1=O (centres undefined) | 0 | -20 | 3 | 1 | /
O=C1c2cccc(OCC(=O)N3CCCc4ccccc43)c2CCN1Cc1ccccc1 | 1 | 45 | 88* | 4 | -8
C(=N\Nc1nc(-c2ccccn2)nc2ccccc12)/c1ccccc1 | 3 | 3 | 83* | -2 | -9
O=C(NNC(=O)c1ccc2ccccc2c1O)c1ccccc1Cl | -1 | 86* | 24 | 3 | -12
Cc1cc(NC(=S)N(Cc2ccc(Br)cc2)Cc2ccc(C(=O)O)cc2)ccc1Cl | 5 | 27 | 14 | 16* | 6
O=C(Nc1ccccc1)c1ccccc1NC(=O)[C@H]1CCCC[C@H]1C(=O)O | -1 | -1 | -7 | 0 | 5
CC(=O)N1CCC(=NNC(=O)c2cc3ccccc3cc2O)CC1 | 0 | 82* | -16 | 2 | 44
Cc1cc(N/N=C/c2ccc(O)cc2)c2cccc(C)c2n1 | 4 | 1 | 23 | 4 | 100*
O=C(Nc1ccccc1)Nc1ccc2snnc2c1 | 0 | 2 | -5 | -1 | 59
O=C(CSc1ccc(-c2ccco2)nn1)c1ccc(F)cc1 | -1 | -4 | / | 3 | 53
O=C(N/N=C/c1ccc(-c2ccc(Br)cc2)o1)c1ccc2c(c1)OCO2 | 5 | 7 | 8 | 16* | -13
CCn1nnnc1SCC(=O)NNC(=O)C1CCCCC1 | -1 | -2 | -12 | 0 | -5
Nc1cccc(Nc2ccccc2)c1 | -2 | 9 | 0 | -2 | 99*
COc1ccc(-n2c(SCC(=O)Nc3ccc(C)cc3)nc(O)c(Cc3ccccc3)c2=O)cc1 | 0 | -1 | -7 | 0 | 98*
Cn1c2ccccc2c(=O)c2cc(C#Cc3ccccn3)ccc21 | 1 | 14 | 82* | 5 | 3
COc1ccc(CC(=O)Nc2cccc(S(=O)(=O)N3CCCCC3)c2)cc1 | 1 | / | / | -1 | /
CC(C)c1ccc2c(c1)CCC1C(C)(CN)CCCC21C (centres undefined) | 2 | 87* | 116* | -1 | -7
Cc1ccc(C(=O)NC(C)C2CCCO2)o1 (centres undefined) | 1 | 3 | -1 | -3 | -3
CSc1ccccc1OCc1cc(C(=O)NCCc2ccco2)no1 | 2 | -13 | -4 | -2 | -3
COc1ccc(-n2c(SCC(=O)NCc3ccco3)nc3sc4c(c3c2=O)CCN(C)C4)cc1 | 2 | 32 | -9 | 15 | 98*
SMILES | PP5 primary | Calb FLC | CSC inhib | PP1 counter | ALR H2O2 inh
CCN(CC)c1ccc(/C=N/NC(=O)c2cccc(N3CCCC3=O)c2)cc1 | 0 | -1 | 18 | -1 | 97*
Oc1ccc(/C=N/Nc2cc(N3CCOCC3)nc(N3CCOCC3)n2)cc1 | 6 | -2 | 20 | -2 | 100*
Cc1ccc(O)c(C2=NNC(c3ccc(Cl)cc3)C2)c1 (centres undefined) | -2 | 78* | 19 | -4 | 0
CCc1ccccc1NC(=S)N(CCCN1CCOCC1)Cc1ccccn1 | -1 | 5 | -6 | -2 | -27
CCOC(=O)c1oc2ccc(Br)cc2c1CSc1nnc(C)s1 | 2 | 0 | -6 | 2 | 12
CCC(C)c1ccccc1NC(=O)COC(=O)c1ccc2[nH]c3c(c2c1)CCCC3 (centres undefined) | 3 | -24 | 107* | 1 | -10
CN(C)c1ccc(/C=N/NC(=S)NCc2ccco2)cc1 | 4 | 3 | 20 | 3 | 98*
COc1ccc(-c2nc(CS(=O)CC(=O)NCCC3=CCCCC3)c(C)o2)cc1 (centres undefined) | 1 | 0 | 1 | 2 | 99*
NC(=S)n1[nH]c(-c2ccc([N+](=O)[O-])cc2)c(N=Nc2cccc(Cl)c2)c1=O | / | 28 | / | / | /
COc1ccc2cc(C(=O)NCc3ccccc3)c(=Nc3ccc(C(=O)O)cc3)oc2c1 | 1 | 41 | 4 | -1 | -2
